Test results: PubChem BioAssay (NCATS)
Records with an inconclusive call do not appear. Calls of active or inactive are those of the source. Calls come from the whole dose curve; as a rule, active = well fitted curve in the direction sought with a large enough effect; inconclusive = small, poorly fitted or top-dose-only effect, or another doubt; inactive = no such curve, though single readings can be large; an effect the other way counts as inactive or inconclusive.

Legend:
[1] = test system: HACAT; assay: qHTS assay to identify novel small-molecules to repurpose for Merkel cell carcinoma treatment (AID 1296009); conditions: MCC and control cell lines, CellTiter-Glo viability, 72 h; at 44.8 µM (top of the series) unless noted; note: nearly all actives have a fitted effect of over 60% in size
Procedure, shortened: (§1)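 72 hr, 37 degree celsius; NPC 8-pt / MIPE 11-pt dose response; compound pinned in DMSO; CellTiter-Glo, 10 min RT, luminescence; normalized to no-cell and DMSO controls.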

[2] = test system: MCC-13; assay: as above; conditions: MCC and control cell lines, CellTiter-Glo viability, 72 h; series mostly up to 46 µM
Procedure, shortened: as §1

[3] = test system: MKL-1; assay: as above; conditions: MCC and control cell lines, CellTiter-Glo viability, 72 h; series mostly up to 46 µM
Procedure, shortened: as §1

[4] = test system: MKL-2; assay: as above; conditions: MCC and control cell lines, CellTiter-Glo viability, 72 h; series mostly up to 46 µM
Procedure, shortened: as §1

[5] = test system: UISO; assay: as above; conditions: MCC and control cell lines, CellTiter-Glo viability, 72 h; series mostly up to 46 µM
Procedure, shortened: as §1

[6] = test system: WaGa; assay: as above; conditions: MCC and control cell lines, CellTiter-Glo viability, 72 h; series mostly up to 46 µM
Procedure, shortened: as §1

[7] = test system: C33A; assay: Primary qHTS to identify gynecologic anti-cancer compounds using libraries of approved drugs and bioactive compounds (AID 1345084); conditions: Gynecologic cancer cell panel viability, ATPlite luminescence, 48 h; series mostly up to 57.5 µM; note: nearly all actives have a fitted effect of over 55% in size
Procedure, shortened: (§2)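 Cells, 1,000 per well, were allowed to settle for 16 h at 37 C before compound addition. Five concentrations were tested for 48 h, and viability was read by ATPlite luminescence after 15 min at room temperature.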

[8] = test system: CASKI; assay: as above; conditions: Gynecologic cancer cell panel viability, ATPlite luminescence, 48 h; series mostly up to 57.5 µM
Procedure, shortened: as §2

[9] = test system: Es-2; assay: as above; conditions: Gynecologic cancer cell panel viability, ATPlite luminescence, 48 h; series mostly up to 57.5 µM
Procedure, shortened: as §2

[10] = test system: HeLa; assay: as above; conditions: Gynecologic cancer cell panel viability, ATPlite luminescence, 48 h; series mostly up to 57.5 µM
Procedure, shortened: as §2

[11] = test system: Hek293T; assay: as above; conditions: Gynecologic cancer cell panel viability, ATPlite luminescence, 48 h, control line for the selectivity index; series mostly up to 57.5 µM
Procedure, shortened: as §2

[12] = test system: JEG-3; assay: as above; conditions: Gynecologic cancer cell panel viability, ATPlite luminescence, 48 h; series mostly up to 57.5 µM
Procedure, shortened: as §2

[13] = test system: OV90; assay: as above; conditions: Gynecologic cancer cell panel viability, ATPlite luminescence, 48 h; series mostly up to 57.5 µM
Procedure, shortened: as §2

[14] = test system: PA-1; assay: as above; conditions: Gynecologic cancer cell panel viability, ATPlite luminescence, 48 h; series mostly up to 57.5 µM
Procedure, shortened: as §2

[15] = test system: SKOV3; assay: as above; conditions: Gynecologic cancer cell panel viability, ATPlite luminescence, 48 h; series mostly up to 57.5 µM
Procedure, shortened: as §2

[16] = test system: Tov-21-G; assay: as above; conditions: Gynecologic cancer cell panel viability, ATPlite luminescence, 48 h; series mostly up to 57.5 µM
Procedure, shortened: as §2

[17] = test system: MCC-26; assay: qHTS assay to identify novel small-molecules to repurpose for Merkel cell carcinoma treatment (AID 1296009); conditions: MCC and control cell lines, CellTiter-Glo viability, 72 h; series mostly up to 46 µM; note: nearly all actives have a fitted effect of over 60% in size
Procedure, shortened: as §1

[18] = test system: HEK293T; assay: as above; conditions: MCC and control cell lines, CellTiter-Glo viability, 72 h; at 44.8 µM (top of the series) unless noted
Procedure, shortened: as §1

[19] = test system: CAOV3; assay: Primary qHTS to identify gynecologic anti-cancer compounds using libraries of approved drugs and bioactive compounds (AID 1345084); conditions: Gynecologic cancer cell panel viability, ATPlite luminescence, 48 h; series mostly up to 57.5 µM; note: nearly all actives have a fitted effect of over 55% in size
Procedure, shortened: as §2

Measured: Potency

OC(C#CCN1CCCC1)(c1ccccc1)c1ccccc1
not listed: [17] | [18] | [19]
inactive: all other assays above

C/C=C/c1ccc(O)c(OC)c1
not listed: [4] | [18] | [19]
inactive: all other assays above

CCN(CC)CCOC(=O)C1(c2ccccc2)CCCC1
not listed: [1] | [13]
inactive: all other assays above

O=C(NC1CCN(CCc2c[nH]c3ccccc23)CC1)c1ccccc1
not listed: [10] | [17] | [18]
inactive: all other assays above

CC(=O)O[C@]1(C(C)=O)CC[C@H]2[C@@H]3C=C(Cl)C4=CC(=O)CC[C@]4(C)[C@H]3CC[C@@]21C
not listed: [4] | [18]
inactive: all other assays above

COc1ccc(C(=O)c2ccccc2)c(O)c1
not listed: [1]
inactive: all other assays above

CCC(Cc1c(I)cc(I)c(N)c1I)C(=O)O (stereo not drawn)
not listed: [1]
inactive: all other assays above
